# ALR H2O2 inh – inhibitors of human sulfhydryl oxidase ALR; P55789; purified ALR, DTT oxidation, H2O2 HRP-luminol luminescence; inhibition, % (concentration not given with the values); 290,000 tested, 3.8% active;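 active = mean replicate inhibition above about 79%, with every replicate also reaching it, limit read from the data; inconclusive = only one of the two criteria met; inactive = mean below limit and not every replicate reaching it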
# Target sequence (P55789 whole entry, looked up): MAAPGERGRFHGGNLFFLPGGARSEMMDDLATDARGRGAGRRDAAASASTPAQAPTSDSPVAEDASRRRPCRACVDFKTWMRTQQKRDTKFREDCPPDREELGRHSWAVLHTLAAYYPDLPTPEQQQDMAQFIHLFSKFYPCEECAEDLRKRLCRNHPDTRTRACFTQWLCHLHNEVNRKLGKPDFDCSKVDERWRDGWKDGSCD
# APOBEC3A inh – inhibitors of human APOBEC3A DNA deaminase. AID 493011. P31941. 330,000 tested, 0.41% active. inhibition, % at 20 µM. recombinant A3A, FAM/TAMRA ssDNA deamination fluorescence;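 active = at least 40% inhibition at 20 µM here, with at most 30% in a related deaminase screen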
# Target sequence (P31941 whole entry, looked up): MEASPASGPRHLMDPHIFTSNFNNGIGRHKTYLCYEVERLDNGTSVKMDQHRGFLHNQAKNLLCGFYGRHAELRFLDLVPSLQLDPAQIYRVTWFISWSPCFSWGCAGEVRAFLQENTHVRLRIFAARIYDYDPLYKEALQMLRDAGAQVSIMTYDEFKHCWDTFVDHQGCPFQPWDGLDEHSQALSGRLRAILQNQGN
# M18AAP inhibitor – blocks P. falciparum M18 aspartyl aminopeptidase; recombinant PfM18AAP, H-Glu-NHMec fluorogenic cleavage; 290,000 tested, 1.2% active; inhibition, % at 7.35 µM;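 active = inhibition above the campaign mean inhibition over all tested compounds plus 3 SD, cut at about 28% in these data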
# CR mimetic SO – lowers age-related superoxide in aged yeast cells | S. cerevisiae aged cells, superoxide DHE fluorescence; active compounds read low | 330,000 tested, 0.18% active | superoxide response (% of plate mean), % at 10 µM;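 active = superoxide response under a set limit, about three screen SD below normal, cut at about 65% in these data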;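 note: yeast aged for seven days with compound at 30 °C before DHE staining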
# NRP1-CendR mod – modulators of CendR peptide binding to human neuropilin-1; O14786; FAM-RPARPAR peptide binding to NRP-1, fluorescence polarization; inhibition, % at 25 µM; 360,000 tested, 0.85% active;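 active = inhibition or corrected inhibition above about 18%, plus a signal ratio from 0.5 to 1.5, limit read from the data, passing the limit was not always enough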
# APOBEC3G inh – APOBEC3G (human) deaminase inhibition; recombinant A3G, ssDNA deamination FAM/TAMRA fluorescence; inhibition, % at 20 µM; 330,000 tested, 0.28% active;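 active = inhibition of at least 40% at 20 µM, with no more than 30% in the related APOBEC3A deaminase screen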
# A3G conf – APOBEC3G (human) deaminase inhibition, confirmed. inhibition, % at 20 µM. 890 tested, 72% active. recombinant A3G ssDNA deaminase, UDG/FAM-TAMRA fluorescence. shares compounds with APOBEC3G inh;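 active = inhibition reaching a set limit in any replicate at 20 µM, the limit being 80% of the first screen's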
# UDG A3G counter – E. coli UDG inhibition in APOBEC3G counter-screen; shares compounds with APOBEC3G inh; UDG counterscreen, FAM/TAMRA oligo fluorescence; inhibition, % at 20 µM; 710 tested, under 10 active; AID 504715;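 active = compounds giving 40% or more inhibition at 20 µM in any one of the three replicates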;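 note: inhibitors lower the FAM signal released by uracil excision and alkaline cleavage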
# Target sequence (P12295 whole entry, looked up): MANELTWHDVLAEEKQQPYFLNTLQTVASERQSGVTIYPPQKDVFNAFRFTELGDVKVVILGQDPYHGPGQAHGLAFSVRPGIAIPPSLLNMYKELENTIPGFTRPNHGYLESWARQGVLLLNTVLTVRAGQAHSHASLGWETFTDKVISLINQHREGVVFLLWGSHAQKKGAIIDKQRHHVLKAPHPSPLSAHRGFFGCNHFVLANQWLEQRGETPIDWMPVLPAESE
# A number is an active result; i = inactive; ? = inconclusive; nt = not tested or not shown. Hits are enriched below; roughly 5.2% of the tested compounds scored in any of these assays.
SMILES,ALR H2O2 inh,APOBEC3A inh,M18AAP inhibitor,CR mimetic SO,NRP1-CendR mod,APOBEC3G inh,A3G conf,UDG A3G counter
CC(=O)N/C(=C/c1ccccc1)C(=O)NC(Cc1ccccc1)C(=O)O (stereo not given),i,i,i,i,i,42.6,i,nt
N#Cc1ccc(C(=O)OCC(=O)Nc2ccc(N3CCOCC3)cc2)cc1,i,i,i,i,i,i,nt,nt
CCCCN(CCCC)C(=O)c1sc2nc(N3CCOCC3)c3c(c2c1N)CCCC3,nt,i,32,i,i,42,i,i
O=C(O)c1ccccc1OCCOc1ccccc1C(=O)O,i,i,i,i,i,i,nt,nt
O=S(=O)(c1ccc(=S)[nH]c1)N1CCOCC1,i,i,nt,i,i,44,73,i
CCC(=O)Nc1cccc(NC(=O)c2ccc(C)c([N+](=O)[O-])c2)c1,i,i,i,i,i,i,nt,nt
C=CCOc1ccc(/C=N/NC(=O)C(=O)N2CCCCCC2)cc1OC,nt,i,i,i,i,i,nt,nt
COc1ccc(Cl)cc1NC(=O)NC1CCCCC1,i,i,i,i,i,46,27,i
COC(=O)[C@H](CCSC)NC(=O)c1cc2c(cn1)[nH]c1ccccc12,nt,i,i,i,i,57,56,i
COCCn1nnnc1C(c1cccs1)N1CCN(c2nc3ccccc3s2)CC1 (stereo not given),i,i,i,i,i,57,i,nt
C#CC1(O)CCCC2C3CCC4CC(OC(C)=O)CCC4(C)C3C(=O)CC21C (stereo not given),nt,nt,nt,nt,i,nt,nt,nt
O=C(Nc1cccc(N2C(=O)C=CC2=O)c1)c1cccs1,nt,i,nt,i,i,55.2,58.1,nt
Cc1noc(C)c1C(=O)NNc1ccc(C(C)C)cc1,i,i,i,i,i,46,i,i
Clc1ccccc1-c1nnc2sc(CCc3ccccc3)nn12,i,i,i,i,i,63,51,i
Cc1ccc(Cl)cc1NC(=O)COC(=O)C1CC1,i,i,i,i,i,i,nt,nt
Cc1ccc(Nc2nc(CSc3nnnn3-c3ccccc3)cs2)cc1,i,i,i,i,i,i,nt,nt
Cc1cc(S(=O)(=O)N(Cc2ccccn2)Cc2ccco2)ccc1-n1cnnn1,i,i,i,i,i,50,i,nt
CC(=O)Oc1ccc(N2C(=O)C3C(C2=O)C2(C)C=CC3(C)O2)cc1 (stereo not given),i,i,nt,i,nt,46.7,48.7,nt
COc1cccc(C(=O)NCc2n[nH]c(=S)n2-c2cccc(C)c2)c1,i,i,i,i,i,47,61,i
C=C(C)C(=O)Nc1cccc(C2=NOC3(C2)C[C@@H](C(N)=O)N(C(=O)/C=C/C=C/C)C3)c1 (stereo not given in full),i,i,nt,i,i,89.4,93.4,i
O=C1CSc2ccc(C(=O)Nc3cccc(S(=O)(=O)Nc4ccc(Br)cc4)c3)cc2N1,i,i,i,i,i,49,i,i
COc1ccc(OC)c(-c2csc(NC(=O)C3=NN(c4ccccc4)C(=O)CC3)n2)c1,i,i,i,i,i,i,nt,nt
CC1CN(C(=O)c2c(Br)cnn2C)CC(C)O1 (stereo not given),i,i,i,i,i,i,nt,nt
CN(C)c1ccc(C=NNC(=O)c2cccnc2)cc1,nt,nt,nt,nt,i,nt,nt,nt
C/C(=N\NC(=O)Cc1ccc([N+](=O)[O-])cc1)c1cccnc1,i,i,i,i,i,i,nt,nt
SMILES,ALR H2O2 inh,APOBEC3A inh,M18AAP inhibitor,CR mimetic SO,NRP1-CendR mod,APOBEC3G inh,A3G conf,UDG A3G counter
CCCCCC(=O)N(O)C1CC(=O)N(c2ccccc2)C1=O (stereo not given),i,i,i,i,i,41.7,43.4,i
COCc1cc(C)nc(N2CCNCC2)c1C#N,i,i,i,i,i,i,nt,nt
Cc1ccc(F)cc1NC(=O)c1ccc(NS(=O)(=O)c2ccc(Br)s2)cc1,i,i,i,i,i,i,nt,nt
COc1cc2cc(C(c3nnnn3C(C)(C)C)N3CCC(C)CC3)c(=O)[nH]c2cc1OC (stereo not given),i,i,i,i,i,i,nt,nt
CCS(=O)(=O)c1ccc2oc(Nc3ccc(C(C)C)cc3)nc2c1,i,i,i,i,i,68,78,i
O=c1c2c([N+](=O)[O-])cc([N+](=O)[O-])cc2sn1-c1ccc(Br)cc1,i,i,i,i,i,75,72,nt
COCC(=O)Oc1c(S(=O)(=O)c2ccccc2)c(C)nn1C(C)(C)C,i,i,i,i,i,93,i,nt
Cc1cc2n(n1)C(c1cccs1)Nc1ccccc1-2 (stereo not given),i,i,i,i,i,i,nt,nt
Cc1ccc2c(c1)sc(C)[n+]2CCCS(=O)(=O)[O-],i,i,i,i,i,i,nt,nt
CCOC(=O)c1oc2cc(O)ccc2c(=O)c1-c1ccc(OC)cc1,i,i,i,i,i,i,nt,nt
S=c1[nH]nc(COc2ccccc2)n1/N=C/c1cccnc1,i,i,i,i,i,56,77,i
Cc1ccc2c(CC(=O)NCC(=O)Nc3c(C)cccc3C)coc2c1,i,i,nt,i,i,i,nt,nt
Cc1ccc(C)c(C(=O)CSc2nnnn2C(C)C)c1,nt,i,i,i,i,i,nt,nt
c1ccc(CCc2nn3c(Cn4nnc5ccccc54)nnc3s2)cc1,i,i,i,i,i,i,nt,nt
COc1ccc(NC(=O)C2c3ccccc3OCC(=O)N2CC(F)(F)F)cc1 (stereo not given),nt,nt,nt,nt,i,nt,nt,nt
Cc1ccc(/C=N/n2c(-c3cccnc3)n[nH]c2=S)s1,76,i,i,i,i,55,71,i
COC(=O)c1cc(=O)nc2sc(-c3ccc(F)cc3)nn12,i,i,i,i,i,42,34,i
COc1ccc(NC(=O)CSCC(=O)N(C)Cc2cccc(OC)c2OC)cc1,i,i,nt,i,i,i,nt,nt
CCN(CC)C(=O)CSc1nc2c(sc(=S)n2-c2ccccc2)c(=O)n1-c1ccc(OC)cc1OC,nt,i,i,i,i,53,56,i
c1ccc(CCc2nn3c(Cn4cnc5ccccc54)nnc3s2)cc1,i,i,i,i,i,49,21,i
CC(=O)N1CCN(S(=O)(=O)c2cccc(C(=O)NNC(=O)Cn3nc(C)cc3C)c2)CC1,nt,i,nt,i,i,i,nt,nt
CC(C(Sc1ccccc1N)c1ccccc1)[N+](=O)[O-] (stereo not given),?,i,31,i,i,65,26,i
C(=N/N1CCN(c2ccccc2)CC1)/c1ccncc1,97,i,i,i,i,43,i,i
COc1ccc(S(=O)(=O)Nc2cccc3c2O[C@H](CN(C)CC2CC2)[C@@H](C)CN([C@H](C)CO)C3=O)cc1,i,i,nt,i,i,i,nt,nt
CCOC(=O)c1cc(NC(=O)COC)ccc1O,i,i,i,i,nt,i,nt,nt
Cn1c(CCNC(=O)c2cccs2)n[nH]c1=S,i,i,i,i,i,i,nt,nt
CNC(=O)c1cc(Oc2ccc(NC(=O)c3[nH]c(-c4ccccc4)c4c3C(=O)N(C)C4=O)cc2)ccn1,nt,nt,nt,nt,i,nt,nt,nt
O=S(=O)(c1cccc(-c2n[nH]c(=S)n2Cc2ccccc2)c1)N1CCOCC1,i,i,i,i,i,46,72,i

# Screens deposited in PubChem by several laboratories.
